From PubChem BioAssay AID624300 (Southern Research Specialized Biocontainment Screening …, 2012)
Hit rate of the full screen: of about 2,400 compounds, about 360 (15%) were called active.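 The calls were made as follows: active = viability falls under 70% at one or more tested concentrations, taken as toxicity; inactive = viability stays over 70% at every dose.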 Only a sample is shown. Entries with a potency or affinity are not part of this list.

Assay: viability loss in HeLa cells – cytotoxicity control for MgcRacGAP inhibitor project, dose response (AID 624300)
Conditions: CellTiter-Glo luminescence, 24 h; series mostly up to 100 µM

SMILES	outcome
O=C(CNC(=O)c1cccnc1)N/N=C/c1ccc(O)cc1O	inactive
COc1cc(/C=C/C(=O)OCC(=O)c2ccc[nH]2)ccc1O	inactive
COCCNCC(=O)Nc1nc(C)cs1	inactive
Cc1ccc(CNc2ccc(N3CCOCC3)cc2)s1	inactive
CN(C1CCCCC1)S(=O)(=O)c1cccc2nsnc12	inactive
COc1cc(/C=N/NC(=O)C2CCN(CC(O)COCc3ccccc3)CC2)ccc1O (configuration not stated)	inactive
COc1cc(/C=N/NC(=O)CNC(=O)c2ccco2)ccc1O	inactive
O=C(/C(=C/c1ccccc1)n1cncn1)c1ccc(Cl)cc1Cl	inactive
COc1cc(-c2nc3cnccn3c2Nc2ccc(C)cc2)ccc1O	inactive
Cc1ccn2c(Nc3ccc4c(c3)OCO4)c(-c3ccc(O)cc3)nc2c1	inactive
CCOc1ccc(N)cc1OC	inactive
Cc1cc(Cl)cc2sc(=S)[nH]c12	inactive
O=C(CNc1ccc2c(c1)OCO2)N/N=C\c1ccccc1Cl	inactive
NC(=S)N/N=C/c1cccc(O)c1O	inactive
Cc1ccc(C2CC(=O)N3CN(c4ccc(Br)cc4)CSC3=C2C#N)o1 (configuration not stated)	inactive
OC1CCN(C(=S)Nc2ccc(Nc3ccccc3)cc2)CC1	inactive
Nc1ccc(N2CCN(c3ccc(Cl)c(Cl)c3)CC2)cc1	inactive
CCN(Cc1ccncc1)Cc1ccc(OC)c(OC)c1	inactive
COc1ccc(NC2CCCN(C(=O)COc3ccc(Cl)cc3C)C2)cc1OC (configuration not stated)	inactive
COc1ccc(NC(=O)n2ncc3c(C)cccc32)cc1OC	inactive
CCCC(=Nc1ccc(N)cc1)C1=C(O)C(C(=O)OC)C(C)(C)CC1=O (configuration not stated)	inactive
COc1ccc(N2CCN(C(CNC(=O)CC(C)(C)C)c3ccc4c(c3)OCO4)CC2)cc1 (configuration not stated)	inactive
COC(=O)NCC(c1ccc2c(c1)OCO2)N1CCN(c2ccc(OC)cc2)CC1 (configuration not stated)	inactive
COc1cc2c(cc1N)-c1ccc(N)cc1C2=O	inactive
COc1cc(/C=C/CN2CCN(Cc3ccc(C)o3)C(CCO)C2)ccc1O (configuration not stated)	inactive

SMILES	outcome
COc1ccc(/C=N/NC(=O)c2cc[n+]([O-])cc2)cc1O	inactive
Cc1ccc(O)c(C=Nc2ccc3[nH]ncc3c2)c1	inactive
Nc1ccc2nc(C3CCCCC3)[nH]c2c1	inactive
CCOC(=O)C1Nc2ccc(C(=O)O)cc2C2C=CCC12 (configuration not stated)	inactive
CCOc1cc(/C=N/N2CCN(Cc3ccccc3)CC2)ccc1O	inactive
Cc1sc2nc(CN3CCOCC3)nc(N3CCOCC3)c2c1C	inactive
O=S(=O)(Nc1ccccc1F)c1cccc(NC(=S)NCCN2CCOCC2)c1	inactive
CCN(CC)c1ccc(NC(=O)CN(C)Cc2cccs2)cc1	inactive
O=C1/C(=C\c2ccccc2)CN(C(=O)CCN2CCCCC2)C/C1=C/c1ccccc1	inactive
CN(C)S(=O)(=O)c1cc(NC(=O)CNCCN2CCOCC2)ccc1Cl	inactive
COc1cc(/C=N/NC(=O)c2cc(C)oc2C)ccc1O	inactive
COC(=O)/C(=C/Nc1ccc(O)cc1)[N+](=O)[O-]	inactive
Nc1ccc2c(c1)Cc1cc(N)c(Cl)cc1-2	inactive
COc1cc(C(C)n2nnc3ccccc32)ccc1O (configuration not stated)	inactive
COc1ccccc1OCCCCCCN1CCOCC1	inactive
COCCNC(=S)Nc1cc(OC)c(OC)cc1C#N	inactive
Oc1ccc(-c2csc(Nc3ccccn3)n2)cc1	inactive
NS(=O)(=O)c1ccc(Nc2nc(-c3ccc(O)cc3)cs2)cc1	inactive
CC(=O)Nc1cccc(-c2csc(NCc3ccccc3)n2)c1	inactive
Cc1nc2ncccn2c1-c1csc(Nc2ccc(O)cc2)n1	inactive
Cc1cc(O)ccc1Nc1nc(-c2cccs2)cs1	inactive
Cc1cc(NS(=O)(=O)c2ccc(Nc3nc(-c4ccc(O)cc4)cs3)cc2)no1	inactive
Cc1ccnc(Nc2nc(-c3ccc(O)cc3)cs2)c1	inactive
CC(C)Oc1ccc(OCCn2c(=S)[nH]c3c(N)ncnc32)cc1	inactive
CSc1ccccc1NC(=O)CN(C)C(C)C(=O)NCc1ccc2c(c1)OCO2 (configuration not stated)	inactive

SMILES	outcome
COc1cc(/C=C/C(=O)OCC(=O)Nc2ccc3c(c2)OCO3)ccc1O	inactive
Nn1c(=S)[nH]c2sc3c(c2c1=O)CCCC3	inactive
Cc1cc(C)c(OCC(O)CN2CCN(C(=O)c3ccccc3)CC2)c(C)c1 (configuration not stated)	inactive
COc1nc(Nc2ccc(O)cc2)nc(OC(C(F)(F)F)C(F)(F)F)n1	inactive
O=C(c1cccc(F)c1)N1CCN(Cc2cccc(Br)c2)CC1	inactive
OCCN1CCN(C(=S)Nc2cccc(C(F)(F)F)c2)CC1	inactive
N#CC1=C(S)N(c2ccc(F)cc2)C(c2cccs2)NC1=O (configuration not stated)	inactive
O=C(O)c1ccc(-c2ccc(/C=c3/sc4nc5ccccc5n4c3=O)o2)cc1Cl	inactive
O=S(=O)(c1ccc2ccccc2c1)N1CCN(C2CCN(Cc3ccccc3)CC2)CC1	inactive
O=C(CCCCCNC(=O)c1ccccc1)N/N=C/c1ccc(O)cc1O	inactive
O=S(=O)(O)c1cc(Cl)cc(N=Nc2ccc(O)cc2O)c1O	inactive
CCc1cc(-c2n[nH]c(CCC(=O)O)c2-c2nc3ccccc3n2C)c(O)cc1O	inactive
COc1ccc2c(c1)Sc1ccccc1N2	inactive
Cn1cnc2cc(NCc3ccccc3O)ccc21	inactive
CCN(CC)c1ccc(N=Cc2ccccc2[N+](=O)[O-])cc1	inactive
CC(=O)OCCNc1cc(N2CCN(C)CC2)c2noc3c2c1C(=O)c1ccccc1-3	inactive
CCOc1cc(/C=N\n2nnnc2N)ccc1O	inactive
CCOc1cc(/C=N/NC(=O)CCn2nc(C)cc2C)ccc1O	inactive
CCN(CC)c1ccc(NC(=O)COC(=O)Cc2ccsc2)cc1	inactive
Nc1c(/C=C2/C=CC(=O)C(O)=C2)c(=O)nc2sc(CC(=O)N3CCCC3)nn12	inactive
CC(=O)Nc1ccc(OC(=O)Cc2ccc(Cl)cc2)cc1	inactive
OCCCNC(=S)Nc1ccc(Nc2ccccc2)cc1	inactive
COc1cc(OC)c(OC)cc1CN1CCN(C(=O)c2cccc3ccccc23)CC1	inactive
O=c1cc(-c2ccc(O)c(O)c2)oc2cc(O)c(C3OC(CO)C(O)C(O)C3O)c(O)c12 (configuration not stated)	inactive
Oc1ccc(N2CCN(C(=S)NCCc3ccccc3)CC2)cc1	inactive

SMILES	outcome
CC1(C)CNc2cc(N)ccc2S1	inactive
Nc1n[nH]c(=S)n1/N=C1/C(=O)Nc2ccccc21	inactive
CC(C)N1CCN(C(=O)c2cccc(Cl)c2)CC1	inactive
Fc1ccc(CNCc2ccccc2Cl)cc1	inactive
Oc1ccc2ccc(Cl)cc2c1	inactive
C=CCc1cc(Cl)ccc1OCCN(C)C	inactive
CCN1CCN(CCCOc2ccc(Cl)cc2Br)CC1	inactive
CCn1nc(C)c(Br)c1C(=O)Sc1ccccc1Cl	inactive
Cc1c(NC(=O)CNCc2ccc3c(c2)OCO3)c(=O)n(-c2ccccc2)n1C	inactive
Nc1ccc(N=Nc2ccc(N)cc2)cc1	inactive
COc1cccc(OC)c1NC(=O)CN1CCN(C)CC1	inactive
COc1ccc(/C=N/NC(=O)c2cnccn2)cc1O	inactive
O=C(CNCc1ccco1)Nc1cccc(S(=O)(=O)N2CCCCC2)c1	inactive
Cc1cn([C@H]2C[C@H](O)[C@@H](CNCC3=Cc4cc(O)ccc4OC3)O2)c(=O)[nH]c1=O	inactive
CCN(c1ccccc1)S(=O)(=O)c1ccc(Cl)c(NC(=O)CN(C)C2CCN(C)CC2)c1	inactive
CN1CCC(N(C)CC(=O)Nc2ccc3c(c2)OC(F)(F)O3)CC1	inactive
COc1cc(/C=C/C(=O)OCC(=O)N2CCN(C(=O)c3ccco3)CC2)ccc1O	inactive
CCn1c(=O)c2c3c(sc2n2c(=S)[nH]nc12)CCC3	inactive
CC1(C)OC(C)(C)/C(=C/Nc2ccc(O)cc2)C1=O	inactive
COc1cc(C(=O)N/N=C(\C)c2ccc(NC(=O)Cc3ccccc3)cc2)ccc1O	inactive
O=C(Nc1ccc(O)cc1)c1ccccc1OCc1ccccc1	inactive
c1cc(CN2CCN(C3CCCCCC3)CC2)ccn1	inactive
O=C1CC(Nc2ccc(N3CCOCC3)cc2)C(=O)N1Cc1ccccc1 (configuration not stated)	inactive
CSc1ccccc1NC(=O)CNCCCN1CCOCC1	inactive
COc1cc(CC(=O)OCC(=O)Nc2ccc(N(C)C)cc2)cc(OC)c1OC	inactive

SMILES	outcome
Cc1cc(-c2n[nH]c(=S)n2/N=C/c2cccs2)n[nH]1	inactive
CCCCNCC#CCOc1cc(C)ccc1C(C)C	inactive
C=CCNCC(O)COc1ccc(C(C)=O)cc1OC (configuration not stated)	inactive
O=C(CNCc1ccco1)Nc1ccc(N2CCCCCC2)cc1	inactive
CC1CN(CCCCOc2ccc(Cl)c3ccccc23)CC(C)O1 (configuration not stated)	inactive
Cc1ccccc1OCCN1CCCC1	inactive
COc1cc(C2NC(=O)C(C#N)=C(S)N2c2ccc(C)cc2)ccc1OC(C)C (configuration not stated)	inactive
Nc1ccc2ccc(O)cc2c1	inactive
CCOc1cc(/C=C(\C#N)C(=O)NCc2cccnc2)ccc1O	inactive
CCOc1cc(/C=C(\C#N)C(=O)NCC2CCCO2)ccc1O (configuration not stated)	inactive
O=C(CCC1CCCC1)N1CCN(C2CCCC2)CC1	inactive
CC(C)(C)c1cc(C(=O)N/N=C/c2ccc(O)cc2)n(-c2ccccc2)n1	inactive
Cc1cccc2sc(NNC(=O)c3cc(=O)c4ccccc4o3)nc12	inactive
COc1ccc(NC(=S)NCC2CCN(c3ccc(OC)cc3)C2)cc1 (configuration not stated)	inactive
C=CCc1cc(Cl)ccc1OCCn1ccnc1	inactive
CCOc1cc(/C=N/NC(=O)CN2CCCCC2)ccc1O	inactive
O=C1CSC(=Nc2ccc(O)cc2)N1c1ccc(O)cc1	inactive
COc1ccc(NC2CCCN(C(=O)c3cc(C)nc4cc(F)ccc34)C2)cc1 (configuration not stated)	inactive
O=C(N/N=C/c1ccc(N2CCOCC2)s1)c1ccc(O)cc1	inactive
Cc1c(N=Nc2ccc(N(C)C)cc2)c(=O)n(-c2ccccc2)n1C	inactive
CN(C)c1ccc(N=c2sc3ccccc3n2C)cc1	inactive
O=C(N/N=C/c1ccc(O)cc1)c1cc[n+](Cc2ccccc2)cc1	inactive
